Compound activity: PubChem, National Center for Advancing Translational Sciences (NCATS)
LDHA block: LDHA (human) enzyme inhibition; P00338; purified LDHA, NADH/diaphorase-resazurin fluorescence; stronger effect = lower value; activity change, % (values are at about 110 or 230 µM); 480,000 compounds, 0.15% hits; AID 1347041; in the data active = activity change below about -30%; inconclusive = mostly about -25% to -30%
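Remaining NADH was detected by diaphorase (0.133 mg/mL) converting 37 µM resazurin to fluorescent resorufin, read at 0 and 20 minutes. The preceding 5-minute room-temperature reaction used 2 nM LDHA, 0.2 mM sodium pyruvate and 0.06 mM NADH at pH 7.4.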
Gal4-VP16 FLuc: counter-screen for ROR gamma inhibitors: Gal4-VP16 reporter; Drosophila S2 Gal4-VP16 UAS-luciferase, luminescence, 20 h; Potency, µM (doses to about 53.6 µM), actives largely listed as inhibitors; 310,000 compounds, 3.5% hits; AID 2546;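 note: Gal4-VP16 expression switched on by copper sulfate through the metallothionein promoter; nearly all actives have a fitted effect of over 50% in size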
RORg inh: inhibitors of mouse ROR gamma transcriptional activity; Potency, µM (doses to about 53.6 µM), hits mostly inhibitors; Drosophila S2 Gal4-RORgamma UAS-luciferase reporter, 20 h; AID 2551; 310,000 compounds, 5.4% hits; P51450; note: nearly all actives have a fitted effect of over 60% in size
Target sequence (P51450 whole entry, looked up, the tested form may be a part): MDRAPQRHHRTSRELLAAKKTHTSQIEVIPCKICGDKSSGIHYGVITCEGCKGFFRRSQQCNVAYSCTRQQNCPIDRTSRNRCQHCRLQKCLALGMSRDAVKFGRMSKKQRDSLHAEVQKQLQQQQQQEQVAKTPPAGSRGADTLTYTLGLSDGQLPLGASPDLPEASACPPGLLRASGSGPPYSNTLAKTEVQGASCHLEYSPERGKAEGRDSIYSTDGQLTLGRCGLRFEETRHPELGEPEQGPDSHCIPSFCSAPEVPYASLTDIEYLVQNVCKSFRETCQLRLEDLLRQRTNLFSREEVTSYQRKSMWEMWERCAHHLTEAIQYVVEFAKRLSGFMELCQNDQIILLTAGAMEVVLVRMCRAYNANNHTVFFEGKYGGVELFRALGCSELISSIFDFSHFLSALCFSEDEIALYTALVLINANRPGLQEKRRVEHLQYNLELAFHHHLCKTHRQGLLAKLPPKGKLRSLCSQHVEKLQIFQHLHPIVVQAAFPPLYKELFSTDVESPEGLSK
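Stably transfected Drosophila Schneider cells are the test system, with ROR gamma fused to Gal4 and luciferase under UAS control; luminescence is read after 20 hr of 700 uM copper sulfate induction at ambient temperature.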
IL-1B inflam inh: blocks inflammasome-driven IL-1 beta release; THP-1 LPS/ATP IL-1B secretion, AlphaLISA, 16 h; stronger effect = lower value; activity change, % at 57.5 µM; 360,000 compounds, 4.7% hits; AID 743279; in the data active = activity change below about -50%; inconclusive = mostly about -30% to -49%
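Secreted IL-1B measured by AlphaLISA bead assay after 16 h compound exposure of THP-1 cells; compounds (final up to 57.5 uM) added 1 h before LPS (250 ng/mL) and ATP (1.25 mM) stimulation; lower signal means less secretion.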
TDP1 cell noCPT: qHTS for Inhibitors of human tyrosyl-DNA phosphodiesterase 1 (TDP1): qHTS in cells in absence of CPT; DT40 Tdp1-/- hTDP1 cells, no CPT, ATP luminescence, 48 h; Potency, µM (top dose mostly 46.2 µM), most hits filed as inhibitors; 420,000 compounds, 15% hits; note: nearly all actives have a fitted effect of over 55% in size
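Seeded 400 DT40-hTDP1 cells/well (vehicle DMSO, no 20 nM CPT); pinned compounds; ≥48 hr at 37 °C; CellTiter-Glo luminescence as viability measure.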
DT40 TDP1 CPT: growth inhibition of DT40 Tdp1-/-;hTDP1 cells with camptothecin (screen for TDP1 inhibitors). chicken DT40 Tdp1-/-;hTDP1 cells + 20 nM CPT, ATP luminescence, 48 h. Potency, µM (series often up to 46.2 µM), most hits filed as inhibitors. 420,000 compounds, 12% hits; note: nearly all actives have a fitted effect of over 55% in size
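Cell growth measured by CellTiter-Glo luminescence after a minimum 48 h, 37 C compound exposure with 20 nM CPT in Tdp1-knockout DT40 cells stably expressing hTDP1, seeded 400/well; qHTS titration format.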
Numbers stand for hits. Compounds with a hit are over-represented: about 18% of the library has one in this group of screens. Unless noted, calls come from the whole dose curve; as a rule, active = well fitted curve in the direction sought with a large enough effect; inconclusive = small, poorly fitted or top-dose-only effect, or another doubt; inactive = no such curve, though single readings can be large; an effect the other way counts as inactive or inconclusive.

Screening COc1ccc(NC(=O)c2nn(C)c(=O)c3ccccc23)cc1OC returned LDHA block inactive.
Screening CCOC(=O)c1c(NC(=O)COC(=O)c2cc(OC)c(OC)cc2[N+](=O)[O-])sc(C)c1CC returned LDHA block inactive, Gal4-VP16 FLuc inactive, RORg inh inactive, IL-1B inflam inh inactive, TDP1 cell noCPT 15µM and DT40 TDP1 CPT inconclusive.
For C/C(=N/NC(=O)c1nnn(-c2nonc2N)c1COc1ccccc1)c1ccc(O)cc1 the results were LDHA block inactive, Gal4-VP16 FLuc inactive, RORg inh inactive, IL-1B inflam inh inactive, TDP1 cell noCPT inactive and DT40 TDP1 CPT inactive.
Screening Cc1ccc2occ(/C=N/O)c(=O)c2c1 returned LDHA block inactive, Gal4-VP16 FLuc inactive, RORg inh inactive, IL-1B inflam inh inactive, TDP1 cell noCPT inactive and DT40 TDP1 CPT inactive.
For c1cc2[nH]snc2c2nc(C3CC3)nc12 the results were LDHA block inactive, Gal4-VP16 FLuc inactive, RORg inh inactive, IL-1B inflam inh -86, TDP1 cell noCPT 13µM and DT40 TDP1 CPT 18µM.
`Cc1cccc(C)c1NC(=O)Nc1nc(CN(C)C)cs1` gave LDHA block inactive, IL-1B inflam inh inactive, TDP1 cell noCPT inactive and DT40 TDP1 CPT inactive.
For CCC/C(O)=C1\C(=O)CC(C)(C)CC1=Nc1ccc(OC)cc1OC the results were LDHA block inactive, Gal4-VP16 FLuc inactive, RORg inh inactive, IL-1B inflam inh inactive, TDP1 cell noCPT 2.06µM and DT40 TDP1 CPT 2.91µM.
CC(/C=C/c1ccco1)=N/NC(=O)c1ccccc1Cl was read as LDHA block inactive, Gal4-VP16 FLuc inconclusive, RORg inh inconclusive, IL-1B inflam inh inactive, TDP1 cell noCPT 16µM and DT40 TDP1 CPT 23µM.
CC(C)(C)c1[nH]c2ccc(Br)cc2c1C=O was read as LDHA block inactive.
Screening COc1ccc(/C(C)=N/NC(=O)CNC(=O)c2cccs2)cc1OC returned LDHA block inactive, Gal4-VP16 FLuc inactive, RORg inh inactive, IL-1B inflam inh inactive, TDP1 cell noCPT inactive and DT40 TDP1 CPT inactive.
`Cc1ccc2c(Cl)cc(Cl)c(OCC(=O)NCc3ccco3)c2n1` gave Gal4-VP16 FLuc 11µM and RORg inh 7.1µM.
Screening COc1ccc(N2CCN(CCCNC(=O)c3ccc4nc(Cc5ccccc5)oc4c3)CC2)cc1 returned LDHA block inactive, TDP1 cell noCPT 6.5µM and DT40 TDP1 CPT 6.5µM.
COc1ccc(C2Nc3ccccc3C(=O)N2Cc2ccco2)cc1COc1ccccc1F (stereo unspecified) was read as LDHA block inactive, Gal4-VP16 FLuc inactive, RORg inh inactive, IL-1B inflam inh -69, TDP1 cell noCPT inconclusive and DT40 TDP1 CPT inconclusive.
Cc1cc(C(=O)CSc2nnc(C(C)Oc3ccc(F)cc3)o2)c(C)n1Cc1ccco1 (stereo unspecified) was read as LDHA block inactive.
`Cc1c(C)n(-c2ccc(F)c(F)c2)c2ncnc(Cl)c12` gave LDHA block inactive.
Screening Cc1ccc(OCC(=O)NCc2ccco2)cc1C returned LDHA block inactive, Gal4-VP16 FLuc inactive, RORg inh inconclusive, IL-1B inflam inh inactive, TDP1 cell noCPT inactive and DT40 TDP1 CPT inactive.
`O=C(Nc1ccc(Oc2cccc(C(F)(F)F)c2)nc1)c1ccco1` gave LDHA block inactive, Gal4-VP16 FLuc inactive, RORg inh inconclusive, IL-1B inflam inh inactive, TDP1 cell noCPT 12µM and DT40 TDP1 CPT inactive.
For Cc1cc2ccccc2nc1-c1ccccc1F the results were LDHA block inactive, IL-1B inflam inh inactive, TDP1 cell noCPT inconclusive and DT40 TDP1 CPT inactive.
Screening O=C(O)c1ccc2ccc3ccccc3c2c1 returned LDHA block inactive, IL-1B inflam inh inactive, TDP1 cell noCPT inactive and DT40 TDP1 CPT inactive.
`c1csc(-c2nc3nc4ccccc4nc3n2Cc2ccc3c(c2)OCO3)c1` gave LDHA block inactive, Gal4-VP16 FLuc inactive, RORg inh inconclusive, IL-1B inflam inh inconclusive, TDP1 cell noCPT inconclusive and DT40 TDP1 CPT 18µM.
CC(C)c1cc(=O)oc2cc(OS(=O)(=O)c3ccc4c(c3)OCCO4)ccc12 was read as LDHA block inactive.
`COc1ccc(NC(=O)CSc2nc(-c3ccccc3)c3ccccc3n2)cc1` gave LDHA block inactive, TDP1 cell noCPT inconclusive and DT40 TDP1 CPT inactive.
`CCn1c(=O)c(C(=O)NNC(=O)c2ccccc2Br)c(O)c2ccccc21` gave LDHA block inactive, Gal4-VP16 FLuc inconclusive, RORg inh inconclusive, IL-1B inflam inh inactive, TDP1 cell noCPT inconclusive and DT40 TDP1 CPT inconclusive.
`Cn1cccc1/C=N\NC(=O)c1cncc(Br)c1` gave LDHA block inactive, Gal4-VP16 FLuc inconclusive, RORg inh 13µM, TDP1 cell noCPT inactive and DT40 TDP1 CPT inactive.
For Nc1c(Br)c(=O)[nH]c(=O)n1-c1ccc(F)cc1 the results were LDHA block inactive, Gal4-VP16 FLuc inactive, RORg inh inactive, IL-1B inflam inh inactive, TDP1 cell noCPT 23µM and DT40 TDP1 CPT inactive.
CCc1cc(C(c2ccc(F)cc2)N2CCOCC2)c(NC(=O)c2ccccc2)s1 (stereo unspecified) was read as LDHA block inactive, Gal4-VP16 FLuc inactive, RORg inh inactive, IL-1B inflam inh inconclusive, TDP1 cell noCPT inconclusive and DT40 TDP1 CPT inconclusive.
For O=C(O)c1ccc(CN2CCC(CO)CC2)cc1 the results were LDHA block inactive.
Screening CCOC(=O)Cc1csc(NC(=O)Nc2cccc(Cl)c2)n1 returned LDHA block inactive, Gal4-VP16 FLuc inactive, RORg inh inactive, IL-1B inflam inh inactive, TDP1 cell noCPT inconclusive and DT40 TDP1 CPT inconclusive.
For O=C(Cn1ccnc1)c1ccc(Cl)cc1 the results were LDHA block inactive, Gal4-VP16 FLuc inactive, RORg inh inactive, IL-1B inflam inh inactive, TDP1 cell noCPT inactive and DT40 TDP1 CPT inactive.
For Cc1ccccc1NC(=S)N(CCN(C)C)C(C)c1ccccn1 (stereo unspecified) the results were LDHA block inactive, Gal4-VP16 FLuc inactive, RORg inh inconclusive, IL-1B inflam inh inactive, TDP1 cell noCPT inactive and DT40 TDP1 CPT inactive.
`CC(C)OC(=O)c1c2c(n3ccccc13)C(=O)c1ccccc1C2=O` gave LDHA block inactive, Gal4-VP16 FLuc inactive, RORg inh inactive, IL-1B inflam inh inactive, TDP1 cell noCPT 13µM and DT40 TDP1 CPT 14.6µM.
